Bioassay records deposited in PubChem BioAssay by The Scripps Research Institute Molecular Screening Center.
SF-1 inh: inhibitors of human nuclear receptor SF-1; Q13285; CHO-K1 Gal4-SF-1 LBD luciferase reporter; inhibition, % at 10 µM; 65,000 compounds, 0.55% hits;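 active = inhibition above the mean inhibition of all tested compounds plus 3 SD, cut at about 48% in these data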;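 note: 0% = SF-1 transfected cells with DMSO and 100% = mock-transfected cells lacking SF-1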
Target sequence (Q13285 whole entry, looked up, the tested form may be a part): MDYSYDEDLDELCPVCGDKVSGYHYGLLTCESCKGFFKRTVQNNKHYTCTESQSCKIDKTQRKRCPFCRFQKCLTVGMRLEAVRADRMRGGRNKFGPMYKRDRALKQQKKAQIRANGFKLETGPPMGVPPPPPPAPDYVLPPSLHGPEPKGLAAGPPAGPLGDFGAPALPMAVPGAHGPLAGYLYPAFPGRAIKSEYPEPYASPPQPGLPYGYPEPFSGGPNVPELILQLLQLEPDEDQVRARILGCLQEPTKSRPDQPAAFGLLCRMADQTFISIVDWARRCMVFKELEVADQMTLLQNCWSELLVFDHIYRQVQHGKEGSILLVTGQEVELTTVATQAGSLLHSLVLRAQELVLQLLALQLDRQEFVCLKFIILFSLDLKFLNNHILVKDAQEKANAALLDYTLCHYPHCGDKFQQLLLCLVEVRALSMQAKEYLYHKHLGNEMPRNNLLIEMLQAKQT
* hit, by the source's call. Many of the other results were omitted from the sample, so hits are more common in it than they were.

Results for Cc1ccc(C)c(CN2CCCNC2=O)c1 ?
SF-1 inh: 11

Results for Cc1occc1C(=O)Nc1ccc2c(c1)OCO2 ?
SF-1 inh: -53

How did O=C(c1cccc(COc2ccc(Cl)cc2Cl)c1)N1CCN(c2ccccn2)CC1 do in these assays?
SF-1 inh: -76

Results for O=C(NC1CCCCC1)c1ccc(S(=O)(=O)N2CCCCC2)cc1 ?
SF-1 inh: -14

How did CCOc1ccc(S(=O)(=O)Nc2ccccc2C(=O)NCC2CCCO2)cc1 (stereo not given) do in these assays?
SF-1 inh: 10

Results for O=C(CCC1(C(=O)O)CCC(=O)NC1)NCc1ccccc1 (stereo not given) ?
SF-1 inh: -20

How did O=C(Cc1ccc(Cl)cc1)Nc1ccc(N2CCN(C(=O)c3ccco3)CC2)cc1 do in these assays?
SF-1 inh: 10

Results for Cn1c(COc2ccc3ccccc3c2)nnc1SCC(=O)O ?
SF-1 inh: 10

Results for CCOC(=O)CSc1nc2ccccc2c(=O)n1NC(=O)c1ccccc1 ?
SF-1 inh: -56

Results for COc1c(C)cccc1C(=O)Nc1ccc(CN2CCOCC2)cc1 ?
SF-1 inh: -62

How did CCOC(=O)c1c(NC(=O)CSc2nc(C)cc(C)c2C#N)sc(C(C)=O)c1C do in these assays?
SF-1 inh: 0

Results for COc1ccc(-c2nc(CS(=O)CC(=O)N3CCCC3)c(C)o2)cc1 (stereo not given) ?
SF-1 inh: 3

Results for COc1cccc2cc(C(=O)C3=C(O)C(=O)N(CCN4CCOCC4)C3c3cccs3)oc12 (stereo not given) ?
SF-1 inh: 13

Results for CCCCc1cc(O)c(CCCC)c(O)c1 ?
SF-1 inh: -35

Results for COc1cc(-c2nnc3sc(-c4cccs4)nn23)cc(OC)c1OC ?
SF-1 inh: 16

How did CCOC(=O)C1CCCN(C(=O)C2CCN(S(=O)(=O)c3cnc[nH]3)CC2)C1 (stereo not given) do in these assays?
SF-1 inh: -23

Results for C=CCNC(=O)C(C#N)c1nc2ccccc2nc1N1CCN(Cc2ccccc2)CC1 (stereo not given) ?
SF-1 inh: -6

Results for c1ccc(-n2nnc3c(N4CCOCC4)ncnc32)cc1 ?
SF-1 inh: 52*

Results for COc1ccc(OC)c(-n2nnnc2SCC(=O)Nc2ccc(C(=O)N3CCCCC3)cc2)c1 ?
SF-1 inh: 14

What do the screens show for `CC(=O)CC1OC(=O)C(Br)=C1NCc1ccccc1` (stereo not given)?
SF-1 inh: 79*

What do the screens show for `C/C(NCc1cccnc1)=C(\C#N)C(=O)NCc1ccccc1`?
SF-1 inh: 5

How did c1ccc(-c2noc(-c3ccc4ccccc4c3)n2)nc1 do in these assays?
SF-1 inh: 91*

Results for CCOc1ccc(OCc2cccc(C(=O)N3CCOCC3)c2)cc1 ?
SF-1 inh: 62*

What do the screens show for `Cc1cc(N2CCc3ccccc32)n2ncnc2n1`?
SF-1 inh: 16

Results for COc1ccc(-n2c(Cc3cccn3C)nnc2SCC(=O)Nc2cccc(OC)c2)cc1 ?
SF-1 inh: -10

Results for CCOC(=O)c1nnn(-c2nonc2N)c1COc1ccccc1 ?
SF-1 inh: 6

How did CCOC(=O)c1cnc(-n2nc(C)cc2C)nc1NCc1ccc2c(c1)OCO2 do in these assays?
SF-1 inh: 22

Results for CSCC[C@H](NC(=O)NCCC1=CCCCC1)C(=O)O ?
SF-1 inh: -9

Results for CCOC(=O)c1cnn2c(C)cc(-c3ccccc3)nc12 ?
SF-1 inh: -65

What do the screens show for `CCCCn1cnc2c(cnn2-c2ccc(Cl)cc2)c1=O`?
SF-1 inh: -65

Results for Cc1cccc2[nH]c(-c3ccc(NC(=O)c4ccco4)cc3)nc12 ?
SF-1 inh: -74

What do the screens show for `CCOc1ccccc1-n1c(SCC(=O)Nc2ccc(CC)cc2)nc2n[nH]c(C)c2c1=N`?
SF-1 inh: 84*

What do the screens show for `O=C(O)c1ccc2c(c1)C(=O)N(Cc1ccccc1)C2=O`?
SF-1 inh: -5

What do the screens show for `CN(C)CCN1C(=O)C(=O)/C(=C(/O)c2ccccc2)C1c1ccccc1F` (stereo not given)?
SF-1 inh: -2

How did CC(=O)c1sc(NC(=O)C2(F)C(F)(F)C(F)(F)C(F)(F)C(F)(F)C2(F)F)nc1C do in these assays?
SF-1 inh: 93*

How did Cc1nc2cc(Cl)c(Cl)cc2nc1C do in these assays?
SF-1 inh: -64

How did COc1ccc(-n2ncc3c(N4CCCCC4)ncnc32)cc1 do in these assays?
SF-1 inh: 84*

What do the screens show for `O=C(Cn1nc(Cc2ccncc2)c2ccccc2c1=O)N1CCc2ccccc2C1`?
SF-1 inh: 12

Results for CCCCNC(=O)c1nnn(-c2ccccc2)c1N ?
SF-1 inh: -67

What do the screens show for `Cn1cccc1C(=O)OCc1cc(Cl)cc2c1OCOC2`?
SF-1 inh: -60

Results for O=C1CCCC2=C1C(c1ccccc1)C1=C(CCCC1=O)O2 ?
SF-1 inh: 14

How did Clc1ccc(OCc2nn3c(-c4ccccc4)nnc3s2)c(Cl)c1 do in these assays?
SF-1 inh: 10

What do the screens show for `Cc1cccc(NC(=O)c2cc3ccccc3c(=O)o2)n1`?
SF-1 inh: -65

Results for COc1cc(C(=O)Oc2c(CN3CCOCC3)cc(Cl)c3cccnc23)cc(OC)c1OC ?
SF-1 inh: 55*

What do the screens show for `O=C1c2ccccc2C(=O)C1c1nccc2ccccc12`?
SF-1 inh: 60*

What do the screens show for `Cc1noc(C)c1COC(=O)c1cc2c3ccccc3n(C)c2s1`?
SF-1 inh: 1

Results for CCOCC(=O)Nc1cccc(Br)c1 ?
SF-1 inh: -10

What do the screens show for `O=S(=O)(/C=C/c1ccccc1)n1cnc2ccccc21`?
SF-1 inh: 5

Results for c1ccc2sc(NC3=NCN(Cc4ccc5c(c4)OCO5)CN3)nc2c1 ?
SF-1 inh: 7

Results for c1ccc(N2CCN(c3ncnc4sc5c(c34)CCC5)CC2)cc1 ?
SF-1 inh: 4

What do the screens show for `O=C(Nc1nc(-c2ccccn2)cs1)c1ccc(Cl)s1`?
SF-1 inh: 95*

Results for Cc1cnc(C(=O)Nc2cccc3cccnc23)cn1 ?
SF-1 inh: 61*

How did CCN(CC)S(=O)(=O)c1cc(C(=O)Nc2ccc(Cl)cn2)ccc1C do in these assays?
SF-1 inh: -61

How did CN(C)CC(C(=O)c1ccccc1)c1ccccc1 (stereo not given) do in these assays?
SF-1 inh: 68*

What do the screens show for `COc1cccc(NC(=O)CSc2nnc(-c3cc(C)n(-c4ccccc4)c3C)o2)c1`?
SF-1 inh: 67*

What do the screens show for `CCOC(=O)c1c(N)sc(C(=O)Nc2ccc3c(c2)OCO3)c1C`?
SF-1 inh: 53*

Results for O=C(CSC1=NCCS1)Nc1ccnc2ccccc12 ?
SF-1 inh: 67*

Results for O[C@@H]1C2CCCC1[C@]1(O)CCCCC1C2 (stereo not given in full) ?
SF-1 inh: 12

How did COCCn1c(C)cc(C(=O)CN2C(=O)NC3(CCCCCCC3)C2=O)c1C do in these assays?
SF-1 inh: -43

What do the screens show for `Cc1ccc(-c2ccc(OCC(=O)N3CCOCC3)cc2)cc1`?
SF-1 inh: 2

Results for CCOC(=O)Cn1c(CN2CC(C)OC(C)C2)nc2c1c(=O)n(C)c(=O)n2C (stereo not given) ?
SF-1 inh: 0

How did CC(=O)c1cccc(NC(=O)CN(c2ccc(C)cc2)S(=O)(=O)c2cccc3nonc23)c1 do in these assays?
SF-1 inh: 9

How did O=C(N(c1ccccc1)c1ccccc1)n1ccnc1 do in these assays?
SF-1 inh: 10

What do the screens show for `CN(C)c1ccc(N/C=C/C(=O)c2ccccc2)cc1`?
SF-1 inh: 66*

Results for Cc1ccccc1-c1nc2cc(N)ccc2o1 ?
SF-1 inh: -58

Results for COc1cc(C(=O)Nc2ccc(N(C)C)cc2)cc(OC)c1OC ?
SF-1 inh: -62
